# From the supplement of paper PMC8728848
# This excerpt belongs to a sample that is enriched for the strongest signals.
# B1: SBD-G4S3-SBD (protein)
# chain: MASIPSSASVQLDSYNYDGSTFSGKIYVKNIAYSKKVTVVYADGSDNWNNNGNIIAASFSGPISGSNYEYWTFSASVKGIKEFYIKYEVSGKTYYDNNNSANYQVSTGGGGSGGGGSGGGGSEFASIPSSASVQLDSYNYDGSTFSGKIYVKNIAYSKKVTVVYADGSDNWNNNGNIIAASFSGPISGSNYEYWTFSASVKGIKEFYIKYEVSGKTYYDNNNSANYQVST
# What was measured:
# Assay in all cases: glycan array binding signal (z-score within array); higher = stronger binding
# Conditions in all cases: glycan notation: IUPAC condensed, linker removed
# [1] = target: Gal(b1-4)GlcNAc(b1-3)Gal(b1-4)GlcNAc(b1-3)Gal(b1-4)GlcNAc(b1-3)Gal(b1-4)GlcNAc(b1-3)Gal(b1-4)GlcNAc(b1-2)[Gal(b1-4)GlcNAc(b1-3)Gal(b1-4)GlcNAc(b1-3)Gal(b1-4)GlcNAc(b1-3)Gal(b1-4)GlcNAc(b1-3)Gal(b1-4)GlcNAc(b1-6)]Man(a1-6)[Gal(b1-4)GlcNAc(b1-3)Gal(b1-4)GlcNAc(b1-3)Gal(b1-4)GlcNAc(b1-3)Gal(b1-4)GlcNAc(b1-3)Gal(b1-4)GlcNAc(b1-2)Man(a1-3)]Man(b1-4)GlcNAc(b1-4)[Fuc(a1-6)]GlcNAc
# Method in brief: (§1)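 Glycan array data came from 3228 arrays in the Consortium for Functional Glycomics database, and only arrays with an available protein sequence were kept. Glycan names were put into IUPAC-condensed notation, and columns mapping to the same glycan were averaged. The binding signal is a within-array Z-score, averaged across arrays of one protein sequence run at different concentrations or buffers and across linkers. A negative Z-score can be read as non-binding.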
# Gal(b1-4)GlcNAc6P = target: Gal(b1-4)GlcNAc6P
# Method in brief: as §1
# Gal(b1-6)Gal = target: Gal(b1-6)Gal
# Method in brief: as §1
# Gal3S(b1-3)GalNAc = target: Gal3S(b1-3)GalNAc
# Method in brief: as §1
# Gal3S(b1-3)GlcNAc = target: Gal3S(b1-3)GlcNAc
# Method in brief: as §1
# Gal6S(b1-4)GlcNAc = target: Gal6S(b1-4)GlcNAc
# Method in brief: as §1
# [2] = target: GalNAc(a1-3)GalNAc(b1-3)Gal(a1-4)Gal(b1-4)Glc
# Method in brief: as §1
# [3] = target: GalNAc(b1-3)Gal(a1-4)Gal(b1-4)GlcNAc
# Method in brief: as §1
# [4] = target: Glc(a1-4)Glc(a1-4)Glc(a1-4)Glc
# Method in brief: as §1
# [5] = target: GlcNAc(b1-2)[GlcNAc(b1-4)]Man(a1-3)[GlcNAc(b1-4)][GlcNAc(b1-2)[GlcNAc(b1-6)]Man(a1-6)]Man(b1-4)GlcNAc(b1-4)[Fuc(a1-6)]GlcNAc
# Method in brief: as §1
# [6] = target: GlcNAc(b1-3)Gal(b1-4)GlcNAc(b1-3)Gal(b1-4)GlcNAc(b1-2)[GlcNAc(b1-3)Gal(b1-4)GlcNAc(b1-3)Gal(b1-4)GlcNAc(b1-6)]Man(a1-6)[GlcNAc(b1-3)Gal(b1-4)GlcNAc(b1-3)Gal(b1-4)GlcNAc(b1-2)Man(a1-3)]Man(b1-4)GlcNAc(b1-4)[Fuc(a1-6)]GlcNAc
# Method in brief: as §1
# [7] = target: GlcNAc(b1-3)Gal(b1-4)GlcNAc(b1-6)[GlcNAc(b1-3)]Gal(b1-4)GlcNAc
# Method in brief: as §1
# [8] = target: Man(a1-3)[Man(a1-6)]Man(a1-6)[Man(a1-3)]Man
# Method in brief: as §1
# [9] = target: Man(a1-3)[Man(a1-6)]Man(a1-6)[Man(a1-3)]Man(b1-4)GlcNAc(b1-4)GlcNAc
# Method in brief: as §1
# [10] = target: Neu5Ac(a2-3)Gal(b1-3)GlcNAc(b1-4)Gal(b1-4)Glc
# Method in brief: as §1
# Neu5Ac(a2-3)Gal(b1-4)Glc = target: Neu5Ac(a2-3)Gal(b1-4)Glc
# Method in brief: as §1
# [11] = target: Neu5Ac(a2-3)Gal(b1-4)GlcNAc(b1-3)GalNAc
# Method in brief: as §1
# [12] = target: Neu5Ac(a2-3)Gal(b1-4)[Fuc(a1-3)]GlcNAc(b1-6)[Gal(b1-3)]GalNAc
# Method in brief: as §1
# [13] = target: Neu5Ac(a2-6)Gal(b1-4)GlcNAc(b1-2)Man(a1-3)[Man(a1-6)]Man(b1-4)GlcNAc(b1-4)GlcNAc
# Method in brief: as §1
# [14] = target: Neu5Ac(a2-6)Gal(b1-4)GlcNAc(b1-3)Gal(b1-4)GlcNAc(b1-6)[Gal(b1-3)]GalNAc
# Method in brief: as §1
# [15] = target: Neu5Ac(a2-6)GalNAc(b1-4)GlcNAc6S
# Method in brief: as §1
# [16] = target: Neu5Ac(a2-8)Neu5Ac(a2-8)Neu5Ac
# Method in brief: as §1
# [17] = target: Neu5Gc(a2-3)Gal(b1-3)[Fuc(a1-4)]GlcNAc
# Method in brief: as §1
# [18] = target: Neu5Gc(a2-3)Gal(b1-4)GlcNAc
# Method in brief: as §1
binder,measurement,setting,value
B1,glycan array binding signal (z-score),[1],8.43
same,glycan array binding signal (z-score),Gal(b1-4)GlcNAc6P,-0.348
same,glycan array binding signal (z-score),Gal(b1-6)Gal,-0.136
same,glycan array binding signal (z-score),Gal3S(b1-3)GalNAc,-0.369
same,glycan array binding signal (z-score),Gal3S(b1-3)GlcNAc,-0.406
same,glycan array binding signal (z-score),Gal6S(b1-4)GlcNAc,4.01
same,glycan array binding signal (z-score),[2],-0.403
same,glycan array binding signal (z-score),[3],-0.37
same,glycan array binding signal (z-score),[4],5.44
same,glycan array binding signal (z-score),[5],-0.39
same,glycan array binding signal (z-score),[6],-0.26
same,glycan array binding signal (z-score),[7],-0.406
same,glycan array binding signal (z-score),[8],-0.125
same,glycan array binding signal (z-score),[9],-0.351
same,glycan array binding signal (z-score),[10],-0.389
same,glycan array binding signal (z-score),Neu5Ac(a2-3)Gal(b1-4)Glc,-0.399
same,glycan array binding signal (z-score),[11],-0.327
same,glycan array binding signal (z-score),[12],4.53
same,glycan array binding signal (z-score),[13],0.556
same,glycan array binding signal (z-score),[14],-0.221
same,glycan array binding signal (z-score),[15],-0.365
same,glycan array binding signal (z-score),[16],-0.377
same,glycan array binding signal (z-score),[17],-0.366
same,glycan array binding signal (z-score),[18],-0.326
